Assay outcomes as filed in PubChem BioAssay.
HepG2 viability: HepG2 cytotoxicity, counter-screen for TGF-b inhibitors. HepG2 CAGA-GFP viability, ATP luminescence, 18 h. Potency, µM (titrated, usually from 46.1 µM), for inactives: at the top dose activity change, negative = cytotoxicity, hits mostly cytotoxic. 0.76% of 410,000 active. AID 588856
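CellTiter-Glo luminescence gave cytotoxicity after 18 hours at 37 degrees C. The cells were HepG2 CAGA-GFP in 1% FBS DMEM, stimulated with 500 pg/mL TGF-beta after compound addition. %Activity was normalised to no-cell wells (complete cell-killing) and DMSO (no toxicity), and curves were fitted and classified.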
ATXN2 expr inh: reduces ATXN2 reporter expression in HEK-293 cells | HEK-293 ATXN2-luciferase reporter, luminescence, 24 h | Potency, µM (series often up to 57 µM), inactives show at the highest dose activity change, negative = inhibition, usual class: inhibitors | 0.72% of 360,000 active; also: % is scaled to controls: 0 for no effect and ±100 for the full control effect; nearly all actives have a fitted effect of over 55% in size
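ATXN2-luciferase reporter cells (luciferase flanked by upstream and downstream ATXN2 gene portions) were treated 24 h at 37 °C with compounds at up to 57 uM. SteadyGlo luminescence gave expression; GF-AFC fluorescence gave viability.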
TGFb inhibitor: TGF-b pathway inhibition | HepG2 CAGA-GFP TGF-b/SMAD3 reporter, GFP fluorescence, 18 h; TGF-beta stimulated, 500 pg/mL final | Potency, µM (doses to about 46.1 µM), for the others: at the highest dose activity, negative = inhibition, actives largely listed as inhibitors | 1.2% of 410,000 active | AID 588855; also: % is scaled to controls: 0 for no effect and ±100 for the full control effect; nearly all actives have a fitted effect of over 65% in size
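First, reporter cells (HEPG2 CAGA-GFP) rested 2 h at 37 degrees C. Next, compounds were pinned in and TGF-beta added to 500 pg/mL final. After 18 h, GFP was imaged per cell and summed per well.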
TDP1 cell noCPT: qHTS for Inhibitors of human tyrosyl-DNA phosphodiesterase 1 (TDP1): qHTS in cells in absence of CPT. DT40 Tdp1-/- hTDP1 cells, no CPT, ATP luminescence, 48 h. Potency, µM (doses to about 46.2 µM), for the others: top-dose activity change, negative = growth inhibition, usual class: inhibitors. 15% of 420,000 active; also: % is scaled to controls: 0 for no effect and ±100 for the full control effect; nearly all actives have a fitted effect of over 55% in size
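DT40 Tdp1-/-;hTDP1 cells, no CPT (DMSO vehicle only), 400 cells/well; compounds pin-transferred; ≥48 hr, 37 °C; CellTiter-Glo 30 min RT dark, luminescence read.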
DT40 TDP1 CPT: DT40-hTDP1 cell growth loss with CPT. chicken DT40 Tdp1-/-;hTDP1 cells + 20 nM CPT, ATP luminescence, 48 h. Potency, µM (top dose mostly 46.2 µM), for inactives: top-dose activity change, negative = growth inhibition, usual class: inhibitors. 12% of 420,000 active. AID 686979; also: % is scaled to controls: 0 for no effect and ±100 for the full control effect; nearly all actives have a fitted effect of over 55% in size
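Cell growth measured by CellTiter-Glo luminescence after a minimum 48 h, 37 C compound exposure with 20 nM CPT in Tdp1-knockout DT40 cells stably expressing hTDP1, seeded 400/well; qHTS titration format.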
S2 tox: viability counter-screen for ATXN expression inhibitors. 0.49% of 400,000 active. Potency, µM (titrated, usually from 56.7 µM), actives largely listed as cytotoxic. AID 651635. S2 cells (HEK-293 line with an ATXN2-luciferase reporter) viability, CellTiter-Fluor protease fluorescence, 24 h; also: nearly all actives have a fitted effect of over 40% in size
* hit, by the source's call; i = inactive; ? = inconclusive; / = no result shown; [ ] = another dose, or the depositor's remark. Shown are actives, neighbours in structure and some others; about 17% of the full set was active somewhere. Calls follow the shape of the dose curve; as a rule, active = well fitted curve in the direction sought with a large enough effect; inconclusive = small, poorly fitted or top-dose-only effect, or another doubt; inactive = no such curve, though single readings can be large; an effect the other way counts as inactive or inconclusive. Potency is read from the fitted curve at half-maximal effect.

SMILES	HepG2 viability	ATXN2 expr inh	TGFb inhibitor	TDP1 cell noCPT	DT40 TDP1 CPT	S2 tox
O=C(NC(=S)Nc1ccccc1Br)c1ccc2c(c1)OCO2	-38%	25%	0%	3%	19%	i
Cc1noc(C)c1C(=O)OCC(=O)c1ccc[nH]1	-18%	4%	3%	0%	0%	?
COc1cc(CNC(=O)c2ccc3c(c2)c(C)c(C)n3Cc2cccc(C)c2)cc(OC)c1OC	-14%	/	12%	8.2µM*	18µM*	/
CC1CCCCC1NC(=O)COC(=O)C12CC3CC(CC(Cl)(C3)C1)C2 (centres undefined)	3%	10%	4%	-28%	-3%	i
O=C(/C=C/c1ccc(-c2ccc(F)cc2)o1)N1CCCC1	-15%	81%	-18%	21µM*	?	i
COc1cc(C(=O)N/N=C(\C)c2ccc3c(c2)OCO3)cc(OC)c1OC	-1%	-38%[11.3 µM]	?	1.6µM*	1.6µM*	?
Cc1cc(C)cc(OCC(=O)N(Cc2ccco2)c2c(N)n(Cc3ccccc3)c(=O)[nH]c2=O)c1	0%	/	5%	3%	-2%	i
C=CCC[C@@H](Cc1ccc(F)cc1)C(=O)OC[C@@H](Cc1c[nH]c2ccccc12)NC(=O)[C@@H](CC=C)CC(=O)NCCO	-71%	?	?	?	?	32µM*
COC(=O)[C@]12CCCCC=C1N(CCC1=CCCCC1)C(=O)[C@H](CC(=O)N1CCN(C(=O)C3CC3)CC1)C2	/	-24%	/	16µM*	?	?
c1ccc2c(c1)COc1c3ncccc3nn1-2	-6%	8%	-2%	?	-24%	i
CCc1ccc2c(CN(C)Cc3ccc(OC(F)F)c(OC)c3)cc(=O)oc2c1	2%	-11%	9%	?	18µM*	i
COc1ccc(OC)c(-c2ccnc(-n3ncc(C(=O)N(C)CCc4ccccn4)c3C)n2)c1	/	/	/	-13%	-10%[9.04 µM]	i
CC(C)COc1ccc(CNC(=S)Nc2ccccc2)cc1Cl	13µM*	-29%	11µM*	26µM*	?	i
COc1ccccc1CN1CCCC2(CCN(S(=O)(=O)c3ccccc3)CC2)C1	/	/	/	-8%	-3%	/
COc1ccc(S(=O)(=O)N2CCC3(CC2)OCCN3S(=O)(=O)c2c(C)cc(C)cc2C)cc1	-2%	-2%	3%	8.2µM*	13µM*	i
COc1cc2cc(C(c3nnnn3C3CCCCC3)N(C)C3CCCCC3)c(=O)[nH]c2cc1OC (centres undefined)	-16%	-26%	?	?	23µM*	?
COC(=O)c1ccc(NC(=O)CSc2nc(C)cc(C)c2C(=O)Nc2ccccc2)cc1	1%	-3%	-1%	?	?	i
CCSc1nnc(NC(=O)C2CCN(C(=O)c3ccco3)CC2)s1	-1%	/	-1%	-9%	-8%	/
COC(=O)C1=C(C)N(Cc2ccccc2)C(=O)N[C@H]1c1cccc(F)c1	1%	1%	-19%	-27%	-18%	i
COc1cc(/C=C(/C#N)c2nc3ccccc3[nH]2)ccc1OCC(=O)Nc1ccccc1C	-1%	6%	10%	6.5µM*	3.3µM*	/
CCOC(=O)[C@]12CCCC=C1N(CCc1ccc(OC)c(OC)c1)C(=O)[C@H](CC(=O)N1CCCC1)C2	/	/	/	9.2µM*	12µM*	/
COc1ccc(CCNC(=O)CCCn2c(=O)c3ccccc3n(CC(=O)Nc3ccccc3C)c2=O)cc1OC	1%	2%	0%	-14%	-5%	i
Cc1cccc(CN2CCc3nnc(C(C)NC(=O)C4CCOCC4)n3CC2)c1 (centres undefined)	/	/	/	0%	14%	i
COc1ccc(-c2cnc3c(NC=O)cc(-c4ccoc4)cn23)cc1OC	0%	?	-19%	2.9µM*	5.2µM*	i
